In this assay the test system is Trichoderma virens ATCC 9645. Put plainly: growth yield (OD600) with compound + IPBC relative to untreated control; higher = less growth inhibition. The following applies: compound concentration: 100 uM, IPBC concentration: 200 ng/ml. The method in brief:
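Plates were read for OD600 at 40 h and 72 h after Trichoderma virens ATCC 9645 spores (15,000 spores ml^−1 in potato dextrose broth) were grown at 30 °C with library compounds at 100 μM final, with or without a biocide at 200 ng ml^−1. Growth is stated relative to the control with neither agent, as the mean of duplicate screens.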

26 compounds from the supplement of paper PMC8007513 can be followed below.

Structures can show the parent of a compound that is named as a salt. ± gives the standard error. Hit rate of the full screen: of about 1,300 compounds, about 130 (10%) showed an effect of 50% or more. Only a selection was taken, and strong results are over-represented in it overall.

For `COc1cccc(C2(O)CCCCC2CN(C)C)c1` (configuration not stated) [Tramadol hydrochloride] + CCCCNC(=O)OCC#CI [3-iodo-2-propynyl butylcarbamate (IPBC)], the growth yield amounted to 87.5 ± 2.1% (40 h) and 90.51 ± 0.73% (72 h).

In the case of `COCCCOc1cc(C[C@@H](C[C@H](N)[C@@H](O)C[C@H](C(=O)NCC(C)(C)C(N)=O)C(C)C)C(C)C)ccc1OC` [Aliskiren hemifumarate] + CCCCNC(=O)OCC#CI [3-iodo-2-propynyl butylcarbamate (IPBC)], the growth yield (40 h) amounted to 93.4 ± 5.1% and the growth yield (72 h) came out at 99.1 ± 1.1%.

With `CCOc1ccccc1OC(c1ccccc1)C1CNCCO1` (configuration not stated) [Reboxetine mesylate] + CCCCNC(=O)OCC#CI [3-iodo-2-propynyl butylcarbamate (IPBC)], the growth yield worked out at 82.92 ± 0.32% (40 h) and 90.61 ± 0.63% (72 h).

With `CC(N)C(O)c1ccccc1` (configuration not stated) [Phenylpropanolamine hydrochloride] + CCCCNC(=O)OCC#CI [3-iodo-2-propynyl butylcarbamate (IPBC)], the growth yield amounted to 97.1 ± 7.5% (40 h) and 101 ± 3.5% (72 h).

With `O=C(O)CN(CCN(CC(=O)O)CC(=O)O)CCN(CC(=O)O)CC(=O)O` [Pentetic acid] + CCCCNC(=O)OCC#CI [3-iodo-2-propynyl butylcarbamate (IPBC)], the growth yield (40 h) stood at 18.7 ± 1.6% and the growth yield (72 h) amounted to 88.41 ± 0.73%.

Consider `CCc1cccc(CC)c1NC(=O)CN(CC(=O)O)CC(=O)O` [Etifenin] + CCCCNC(=O)OCC#CI [3-iodo-2-propynyl butylcarbamate (IPBC)], for which the growth yield runs as follows: (40 h) 87.7 ± 4.1%; (72 h) 94.4 ± 2.3%.

Regarding `O=P(O)(O)C(O)(Cc1cccnc1)P(=O)(O)O` [Risedronic acid monohydrate] + CCCCNC(=O)OCC#CI [3-iodo-2-propynyl butylcarbamate (IPBC)], the growth yield is, setting by setting: (40 h) 88.8 ± 2.7%; (72 h) 91.66 ± 0.42%.

As to `COc1ccc(C[C@@H]2c3cc(OC)c(OC)cc3CC[N@+]2(C)CCC(=O)OCCCCCOC(=O)CC[N@@+]2(C)CCc3cc(OC)c(OC)cc3[C@H]2Cc2ccc(OC)c(OC)c2)cc1OC` [Cisatracurium besylate] + CCCCNC(=O)OCC#CI [3-iodo-2-propynyl butylcarbamate (IPBC)], the growth yield (40 h) was found to be 78.3 ± 2.1% and the growth yield (72 h) was determined as 85.9 ± 4.1%.

Regarding `CC1=C(/C=C/C(C)=C/C=C/C(C)=C\C(=O)O)C(C)(C)CCC1` [Isotretinoin] + CCCCNC(=O)OCC#CI [3-iodo-2-propynyl butylcarbamate (IPBC)], the growth yield runs as follows: (40 h) 83.5%; (72 h) 105 ± 16%.

For `CCCCOc1ccc(CC(=O)NO)cc1` [Bufexamac] + CCCCNC(=O)OCC#CI [3-iodo-2-propynyl butylcarbamate (IPBC)], the growth yield by setting is: (40 h) 99.59 ± 0.16%; (72 h) 95.438 ± 1e-14%.

On to `CCCCOc1ccc(C(=O)CCN2CCCCC2)cc1` [Dyclonine hydrochloride] + CCCCNC(=O)OCC#CI [3-iodo-2-propynyl butylcarbamate (IPBC)], for which the growth yield (40 h) was found to be 75.4 ± 1.1% and the growth yield (72 h) is 90.8 ± 1.5%.

For `N=C(N)c1ccc(OCCCCCOc2ccc(C(=N)N)cc2)cc1` [Pentamidine isethionate] + CCCCNC(=O)OCC#CI [3-iodo-2-propynyl butylcarbamate (IPBC)], the growth yield stood at 2.7 ± 0.48% (40 h) and 2.1 ± 0.42% (72 h).

Regarding `CCCNC(C)(C)COC(=O)c1ccccc1` [Meprylcaine hydrochloride] + CCCCNC(=O)OCC#CI [3-iodo-2-propynyl butylcarbamate (IPBC)], the growth yield by setting is: (40 h) 87.7 ± 7.6%; (72 h) 91.8 ± 5.1%.

As for `Nc1nc(O)c2ncn(CCC(CO)CO)c2n1` [Penciclovir] + CCCCNC(=O)OCC#CI [3-iodo-2-propynyl butylcarbamate (IPBC)], the growth yield (40 h) is 82.76 ± 0.48% and the growth yield (72 h) worked out at 95.6 ± 1.3%.

In the case of `Cc1ccccc1C(=O)Nc1ccc(C(=O)N2CCCC(O)c3cc(Cl)ccc32)c(C)c1` (configuration not stated) [Tolvaptan] + CCCCNC(=O)OCC#CI [3-iodo-2-propynyl butylcarbamate (IPBC)], the growth yield by setting is: (40 h) 107 ± 2.5%; (72 h) 107.1 ± 0.94%.

On to `CN1CCCC(CC2c3ccccc3Sc3ccccc32)C1` (configuration not stated) [Metixene hydrochloride] + CCCCNC(=O)OCC#CI [3-iodo-2-propynyl butylcarbamate (IPBC)], for which the growth yield by setting is: (40 h) 48.9 ± 2.2%; (72 h) 85.3 ± 2%.

Regarding `Cc1ncc(CO)c(CO)c1O` [Pyridoxine hydrochloride] + CCCCNC(=O)OCC#CI [3-iodo-2-propynyl butylcarbamate (IPBC)], the growth yield is 79.58 ± 0.79% (40 h) and 85.7 ± 2.2% (72 h).

For the compound `CCN(CC)CCOC(=O)C(Cc1cccc2ccccc12)CC1CCCO1` (configuration not stated) [Nafronyl oxalate] + CCCCNC(=O)OCC#CI [3-iodo-2-propynyl butylcarbamate (IPBC)], the growth yield turned out to be 71.5 ± 1.3% (40 h) and 87.36 ± 0.1% (72 h).

In the case of `CO[C@H]1/C=C/O[C@@]2(C)Oc3c(C)c(O)c4c(O)c(c(/C=N/N5CCN(C6CCCC6)CC5)c(O)c4c3C2=O)NC(=O)/C(C)=C\C=C\[C@H](C)[C@H](O)[C@@H](C)[C@@H](O)[C@@H](C)[C@H](OC(C)=O)[C@@H]1C` [Rifapentine] + CCCCNC(=O)OCC#CI [3-iodo-2-propynyl butylcarbamate (IPBC)], the growth yield (40 h) came out at 90.2 ± 0.95% and the growth yield (72 h) worked out at 94.5 ± 2.6%.

Regarding `NC[C@H]1CC[C@H](C(=O)O)CC1` [Tranexamic acid] + CCCCNC(=O)OCC#CI [3-iodo-2-propynyl butylcarbamate (IPBC)], the growth yield came to 100 ± 3.8% (40 h) and 104 ± 1.1% (72 h).

Regarding `CCC1(c2ccccc2)NC(=O)N(C)C1=O` (configuration not stated) [Mephenytoin] + CCCCNC(=O)OCC#CI [3-iodo-2-propynyl butylcarbamate (IPBC)], the growth yield (40 h) was determined as 88.5 ± 2.4% and the growth yield (72 h) was found to be 100 ± 9.9%.

For `CN(C)[C@@H]1C(O)=C(C(N)=O)C(=O)[C@@]2(O)C(O)=C3C(=O)c4c(O)cccc4[C@@](C)(O)[C@H]3C[C@@H]12` [Tetracycline hydrochloride] + CCCCNC(=O)OCC#CI [3-iodo-2-propynyl butylcarbamate (IPBC)], the growth yield is, setting by setting: (40 h) 99.3 ± 11%; (72 h) 96.9 ± 6.3%.

For `C[N+]1(C)CCC(OC(=O)C(O)(c2ccccc2)C2CCCC2)C1` (configuration not stated) [Glycopyrrolate] + CCCCNC(=O)OCC#CI [3-iodo-2-propynyl butylcarbamate (IPBC)], the growth yield turned out to be 101 ± 14% (40 h) and 98.7 ± 8.1% (72 h).

On to `O=C1c2c(O)ccc(O)c2C(=O)c2c(NCCNCCO)ccc(NCCNCCO)c21` [Mitoxantrone dihydrochloride] + CCCCNC(=O)OCC#CI [3-iodo-2-propynyl butylcarbamate (IPBC)], for which the growth yield runs as follows: (40 h) 1.27 ± 1.3%; (72 h) 0%.

Regarding `O=C1c2cccc(O)c2C(=O)c2c(O)cccc21` [1,8-Dihydroxyanthraquinone] + CCCCNC(=O)OCC#CI [3-iodo-2-propynyl butylcarbamate (IPBC)], the growth yield by setting is: (40 h) 55.12 ± 0.16%; (72 h) 77.2 ± 1.9%.

As to `O=C1c2c(O)cccc2Cc2cccc(O)c21` [Anthralin] + CCCCNC(=O)OCC#CI [3-iodo-2-propynyl butylcarbamate (IPBC)], the growth yield was 71.8 ± 3.8% (40 h) and 82.4 ± 1.3% (72 h).
